# Reference: the supplement of paper PMC8728848
# This is one part of a sample in which the strongest signals are shown more often than they occur.
# B1: PX14343H-pdi-506-26-506 (Parabacteroides distasonis) (protein)
# chain: QPTGTMTTDSKLTSKESALALTNSAYLKNTVFNKMTPGWGCNTILLLEYMTGKATSENSQSNYKDFQDLLVSDRSLYIEDWWQDCYAGIANCNLALQKLGEFENLDASLVNGYMAEVKFMRALYYFYLVRIFGDVPKITTVQSELGELQVSRAPVKEIYDEIIIPDLLEAEQSDLAFSDHTGRVSMGAVKALLADVYLTYAGYPLQGGKSYYAESAKRSLEVIKSNEYTLFTDYESLRLPSQNNKGEFIYQVQFSLNKRHNESVRIFLPSRSGISAYDLEYGSLIPTKEFVESFEKGDKRTEEKQYFFTNYKGHPSKFSPGAAELEFMDLNGYYIYKFFDQVAVDNTAKSDLNWSVYRYTDVLLMYAEAQVNADGTPNQQSIDIVNQIRGRAGLAPFKQTNASAFLEEVWDQRYFDLCYENKMWFDMLRTRKIRDDKSGEYVDFIGYKTNWGKVYTETQLLFPIPLSERQANPNLTQNQGY
# Columns and labels:
# Experiment in all cases: glycan array binding signal (z-score within array); higher = stronger binding
# Conditions in all cases: glycan notation: IUPAC condensed, linker removed
# [1] = biological target: Gal(b1-4)GlcNAc(b1-3)Gal(b1-4)GlcNAc(b1-2)Man(a1-3)[Gal(b1-4)GlcNAc(b1-3)Gal(b1-4)GlcNAc(b1-2)Man(a1-6)]Man(b1-4)GlcNAc(b1-4)[Fuc(a1-6)]GlcNAc
# Procedure, shortened: (§1)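 The binding signal is a Z-score computed within each array and averaged over linkers. Arrays of the same protein sequence at different concentrations or buffers were also averaged together. Data originate from 3228 arrays in the Consortium for Functional Glycomics database, kept only where the protein sequence was available.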
# [2] = biological target: Gal(b1-4)GlcNAc(b1-3)Gal(b1-4)GlcNAc(b1-3)Gal(b1-4)GlcNAc
# Procedure, shortened: as §1
# [3] = biological target: Gal(b1-4)GlcNAc(b1-3)Gal(b1-4)GlcNAc(b1-3)Gal(b1-4)GlcNAc(b1-2)Man(a1-3)[Gal(b1-4)GlcNAc(b1-3)Gal(b1-4)GlcNAc(b1-3)Gal(b1-4)GlcNAc(b1-2)Man(a1-6)]Man(b1-4)GlcNAc(b1-4)GlcNAc
# Procedure, shortened: as §1
# [4] = biological target: Gal(b1-4)GlcNAc(b1-3)Gal(b1-4)GlcNAc(b1-3)Gal(b1-4)GlcNAc(b1-2)Man(a1-3)[Gal(b1-4)GlcNAc(b1-3)Gal(b1-4)GlcNAc(b1-3)Gal(b1-4)GlcNAc(b1-2)Man(a1-6)]Man(b1-4)GlcNAc(b1-4)[Fuc(a1-6)]GlcNAc
# Procedure, shortened: as §1
# [5] = biological target: Gal(b1-4)GlcNAc(b1-3)Gal(b1-4)GlcNAc(b1-3)Gal(b1-4)GlcNAc(b1-3)Gal(b1-4)GlcNAc(b1-2)Man(a1-3)[Gal(b1-4)GlcNAc(b1-3)Gal(b1-4)GlcNAc(b1-3)Gal(b1-4)GlcNAc(b1-3)Gal(b1-4)GlcNAc(b1-2)Man(a1-6)]Man(b1-4)GlcNAc(b1-4)[Fuc(a1-6)]GlcNAc
# Procedure, shortened: as §1
# [6] = biological target: Gal(b1-4)GlcNAc(b1-3)Gal(b1-4)GlcNAc(b1-3)Gal(b1-4)GlcNAc(b1-3)Gal(b1-4)GlcNAc(b1-3)Gal(b1-4)GlcNAc(b1-2)Man(a1-3)[Gal(b1-4)GlcNAc(b1-3)Gal(b1-4)GlcNAc(b1-3)Gal(b1-4)GlcNAc(b1-3)Gal(b1-4)GlcNAc(b1-3)Gal(b1-4)GlcNAc(b1-2)Man(a1-6)]Man(b1-4)GlcNAc(b1-4)GlcNAc
# Procedure, shortened: as §1
# [7] = biological target: Gal(b1-4)GlcNAc(b1-3)Gal(b1-4)GlcNAc(b1-3)Gal(b1-4)GlcNAc(b1-3)Gal(b1-4)GlcNAc(b1-3)Gal(b1-4)GlcNAc(b1-3)Gal(b1-4)GlcNAc(b1-2)Man(a1-3)[Gal(b1-4)GlcNAc(b1-3)Gal(b1-4)GlcNAc(b1-3)Gal(b1-4)GlcNAc(b1-3)Gal(b1-4)GlcNAc(b1-3)Gal(b1-4)GlcNAc(b1-3)Gal(b1-4)GlcNAc(b1-2)Man(a1-6)]Man(b1-4)GlcNAc(b1-4)GlcNAc
# Procedure, shortened: as §1
# [8] = biological target: Gal(b1-4)GlcNAc(b1-3)Gal(b1-4)GlcNAc(b1-3)[Gal(b1-4)GlcNAc(b1-3)Gal(b1-4)GlcNAc(b1-6)]GalNAc
# Procedure, shortened: as §1
# [9] = biological target: Gal(b1-4)GlcNAc(b1-6)GalNAc
# Procedure, shortened: as §1
# [10] = biological target: Gal3S4S(b1-4)GlcNAc
# Procedure, shortened: as §1
# [11] = biological target: Gal4S6S(b1-4)GlcNAc
# Procedure, shortened: as §1
# [12] = biological target: GalNAc6S(b1-4)GlcNAc
# Procedure, shortened: as §1
# [13] = biological target: GlcNAc6S(b1-3)Gal(b1-4)GlcNAc
# Procedure, shortened: as §1
# [14] = biological target: Man(a1-2)Man(a1-3)[Man(a1-2)Man(a1-6)]Man
# Procedure, shortened: as §1
# [15] = biological target: Man(a1-2)Man(a1-3)[Man(a1-2)Man(a1-6)]Man(a1-6)[Man(a1-2)Man(a1-2)Man(a1-3)]Man(b1-4)GlcNAc(b1-4)GlcNAc
# Procedure, shortened: as §1
# [16] = biological target: Man(b1-4)GlcNAc
# Procedure, shortened: as §1
# [17] = biological target: Neu5Ac(a2-3)Gal
# Procedure, shortened: as §1
# [18] = biological target: Neu5Ac(a2-3)Gal(b1-3)GlcNAc(b1-4)Gal(b1-4)Glc
# Procedure, shortened: as §1
# [19] = biological target: Neu5Ac(a2-3)Gal(b1-3)[GlcNAc(b1-6)]GalNAc
# Procedure, shortened: as §1
# [20] = biological target: Neu5Ac(a2-3)Gal(b1-4)Glc
# Procedure, shortened: as §1
# [21] = biological target: Neu5Ac(a2-3)Gal(b1-4)GlcNAc(b1-2)Man(a1-3)[Neu5Ac(a2-6)Gal(b1-4)GlcNAc(b1-2)Man(a1-6)]Man(b1-4)GlcNAc(b1-4)GlcNAc
# Procedure, shortened: as §1
# [22] = biological target: Neu5Ac(a2-3)Gal(b1-4)GlcNAc(b1-6)[Gal(b1-3)]GalNAc
# Procedure, shortened: as §1
# [23] = biological target: Neu5Ac(a2-3)[Neu5Ac(a2-6)]GalNAc
# Procedure, shortened: as §1
# [24] = biological target: Neu5Ac(a2-6)Gal(b1-4)GlcNAc(b1-2)Man(a1-3)[Gal(b1-4)GlcNAc(b1-2)Man(a1-6)]Man(b1-4)GlcNAc(b1-4)GlcNAc
# Procedure, shortened: as §1
# [25] = biological target: Neu5Gc(a2-3)Gal(b1-4)GlcNAc(b1-3)Gal(b1-4)GlcNAc(b1-2)Man(a1-3)[Neu5Gc(a2-3)Gal(b1-4)GlcNAc(b1-3)Gal(b1-4)GlcNAc(b1-2)Man(a1-6)]Man(b1-4)GlcNAc(b1-4)GlcNAc
# Procedure, shortened: as §1
binder,measurement,setting,value
B1,glycan array binding signal (z-score),[1],6.92
same,glycan array binding signal (z-score),[2],-0.114
same,glycan array binding signal (z-score),[3],3.24
same,glycan array binding signal (z-score),[4],6.72
same,glycan array binding signal (z-score),[5],0.292
same,glycan array binding signal (z-score),[6],0.552
same,glycan array binding signal (z-score),[7],4.45
same,glycan array binding signal (z-score),[8],0.311
same,glycan array binding signal (z-score),[9],-0.235
same,glycan array binding signal (z-score),[10],-0.293
same,glycan array binding signal (z-score),[11],-0.505
same,glycan array binding signal (z-score),[12],0.278
same,glycan array binding signal (z-score),[13],-0.337
same,glycan array binding signal (z-score),[14],-0.49
same,glycan array binding signal (z-score),[15],-0.329
same,glycan array binding signal (z-score),[16],-0.406
same,glycan array binding signal (z-score),[17],-0.52
same,glycan array binding signal (z-score),[18],-0.388
same,glycan array binding signal (z-score),[19],-0.522
same,glycan array binding signal (z-score),[20],-0.335
same,glycan array binding signal (z-score),[21],4.89
same,glycan array binding signal (z-score),[22],-0.127
same,glycan array binding signal (z-score),[23],-0.483
same,glycan array binding signal (z-score),[24],2.9
same,glycan array binding signal (z-score),[25],-0.486
